Measurements published in PubChem BioAssay AID624255 (Broad Institute, 2012).
The whole screen tested about 77,000 compounds, of which about 4,600 (6%) were called active. Roughly 1% stayed inconclusive and do not appear here. For the sample, actives were picked, then their nearest neighbours and some compounds at random. A number with no mark means an inactive call.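 How the source made its calls: active means mean inhibition above about 93%, with at least 55% of replicates each passing it (limit read from the data, passing the limit was not always enough); inconclusive means only one of those two conditions holds; inactive means neither condition holds.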

Assay: T. cruzi intracellular proliferation inhibitors, primary screen, cell-based, beta-gal Tulahuen parasites, NIH3T3 host, luminescence (AID 624255)
Settings: T. cruzi beta-gal in NIH3T3, GalScreen luminescence, 90 h; at 8.34 µM; hits give high values

First: CO[C@H]1CN(C)C(=O)c2cc(NC(=O)C3CC3)ccc2OC[C@@H](C)N(CCc2ccccc2)C[C@H]1C
Second: COc1ccccc1C(=O)Nc1ccc2c(c1)C(=O)N(C)C[C@@H](OC)[C@@H](C)CN(CC1CC1)[C@@H](C)CO2
The inhibition of the first is lower: 11.1% for the first, 21.2% for the second.

Compared with `CO[C@@H]1CN(C)C(=O)c2ccc(NC(=O)Nc3cc(Cl)cc(Cl)c3)cc2OC[C@H](C)NC[C@H]1C`, `CO[C@@H]1CN(C)C(=O)c2cc(NC(=O)Nc3cccc(F)c3)ccc2OC[C@H](C)N(C)C[C@@H]1C` is lower in inhibition: -5.93% for the first, -11.1% for the second.

Compared with `CCCNC(=O)C[C@@H]1CC[C@@H]2[C@H](COC[C@H](O)CN2C(=O)c2cc(Cl)cc(Cl)c2)O1`, `Cn1cnc(CCNC(=O)C[C@H]2CC[C@@H]3[C@H](COC[C@@H](O)CN3C(=O)Nc3ccc(Cl)cc3)O2)c1` is higher in inhibition: 3.7% for the first, 33% for the second.

Going from `COc1ccc(NC(=O)N[C@H]2CC[C@@H](CCNC(=O)c3cc(Cl)cc(Cl)c3)O[C@H]2CO)cc1` to `O=C(Nc1ccccc1)N[C@@H]1CC[C@H](CCNS(=O)(=O)c2ccccc2F)O[C@@H]1CO`, the inhibition falls from -22.3% to -32.8%.

First: C[C@@H]1CCCCO[C@@H](CN(C)C(=O)NC2CCCCC2)[C@@H](C)CN([C@@H](C)CO)C(=O)c2cc(NC(=O)C3CCCCC3)ccc2O1
Second: CC(C)NC(=O)N(C)C[C@H]1OCCCC[C@@H](C)Oc2ccc(NC(=O)Nc3cccc4ccccc34)cc2C(=O)N([C@H](C)CO)C[C@@H]1C
The inhibition of the first is higher: 69.2% for the first, 33.3% for the second.

Going from `O=C(NCc1cccc(F)c1)[C@H]1[C@H](CO)[C@H]2Cn3c(cccc3=O)[C@@H]1N2` to `CC(=O)N1[C@H](CO)[C@@H](c2ccc(-c3ccc(F)cc3)cc2)[C@H]1CNC(=O)C1CC1`, the inhibition falls from 23.3% to -36%.

First: CN(C)CC(=O)N1CCCCN2[C@@H](CO)[C@H](c3ccc(-c4cccnc4)cc3)[C@@H]2C1
Second: CC(=O)N1CCCCN2[C@H](CO)[C@H](c3ccc(-c4ccccc4)cc3)[C@@H]2C1
The inhibition of the first is higher: 73.9% for the first, 72.8% for the second.

First: O=C(Nc1cc(F)ccc1F)N1CCCCN2[C@H](CO)[C@@H](c3ccc(-c4cccnc4)cc3)[C@@H]2C1
Second: O=C(Nc1cc(F)ccc1F)N1CCCCN2[C@H](C1)[C@H](c1ccc(-c3cccnc3)cc1)[C@@H]2CO
The inhibition of the first is lower: 69.1% for the first, 89.5% for the second.

Going from `O=C(Nc1ccccc1)N1CCCCN2[C@H](CO)[C@@H](c3ccc(-c4ccccc4F)cc3)[C@H]2C1` to `COc1ccccc1NC(=O)N1CCCCN2[C@@H](CO)[C@@H](c3ccc(C#Cc4ccccc4)cc3)[C@@H]2C1`, the inhibition rises from 45.9% to 94.4%.

Going from `C[C@@H]1CN([C@H](C)CO)C(=O)c2cc(NC(=O)c3ccccc3)ccc2O[C@@H](C)CCCCO[C@H]1CN(C)S(=O)(=O)c1ccccc1` to `C[C@H](CO)N1C[C@H](C)[C@H](CN(C)Cc2ccccc2)OCCCC[C@H](C)Oc2ccc(NC(=O)c3ccccc3)cc2C1=O`, the inhibition rises from -19.9% to 71.5%.

Compared with `O=C(Nc1ccc(Cl)cc1)N1C[C@@H]2[C@H](c3ccccc31)[C@@H](CO)N2C(=O)c1cccnc1`, `O=C(c1cccnc1)N1CC[C@@H]2[C@@H](CO)Nc3ccc(-c4ccccc4)cc3[C@@H]21` is higher in inhibition: -10.9% for the first, 77.8% for the second.

Compared with `C[C@@H](O)C#Cc1ccc([C@@H]2[C@@H](CO)N3CCCCN(C(=O)c4ccc(F)cc4)C[C@@H]23)cc1`, `N#C[C@@H]1[C@@H](c2ccc(-c3ccccc3F)cc2)[C@@H](CO)N1C(=O)C1CC1` is higher in inhibition: 26.5% for the first, 71.7% for the second.

Going from `C[C@@H]1CCCCO[C@@H](CN(C)CC2CC2)[C@@H](C)CN([C@H](C)CO)C(=O)c2cc(NC(=O)Nc3cccc4ccccc34)ccc2O1` to `COc1ccc(CN(C)C[C@H]2OCCCC[C@@H](C)Oc3ccc(NC(=O)Nc4cccc5ccccc45)cc3C(=O)N([C@H](C)CO)C[C@@H]2C)cc1`, the inhibition falls from 86.5% to 67.6%.

Compared with `C[C@@H]1CCCCO[C@H](CN(C)C(=O)Nc2ccc(C(F)(F)F)cc2)[C@@H](C)CN([C@@H](C)CO)C(=O)c2cc(NC(=O)Nc3cccc4ccccc34)ccc2O1`, `C[C@@H]1CCCCO[C@H](CN(C)C(=O)Nc2cccc3ccccc23)[C@@H](C)CN([C@@H](C)CO)C(=O)c2cc(NC(=O)Nc3ccc(F)cc3)ccc2O1` is higher in inhibition: 87.4% for the first, 91.1% for the second.

Going from `C[C@H](CO)N1C[C@H](C)[C@@H](CN(C)Cc2ccc(C(=O)O)cc2)OCCCC[C@H](C)Oc2ccc(NC(=O)c3ccccc3)cc2C1=O` to `C[C@@H]1CCCCO[C@H](CN(C)C(=O)c2ccccc2)[C@@H](C)CN([C@H](C)CO)C(=O)c2cc(NC(=O)Nc3cccc4ccccc34)ccc2O1`, the inhibition falls from 20.3% to -46.1%.

Going from `COc1ccc(NC(=O)N(C)C[C@@H]2OCCCC[C@@H](C)Oc3ccc(NS(=O)(=O)c4cn(C)cn4)cc3C(=O)N([C@@H](C)CO)C[C@H]2C)cc1` to `C[C@@H]1CN([C@@H](C)CO)C(=O)c2cc(NS(=O)(=O)c3cn(C)cn3)ccc2O[C@@H](C)CCCCO[C@@H]1CN(C)Cc1ccncc1`, the inhibition falls from 18.4% to -84.1%.

Going from `C[C@H](CO)N1C[C@H](C)[C@@H](CN(C)C(=O)c2ccncc2)Oc2ncc(-c3ccncc3)cc2C1=O` to `C[C@H](O)C#Cc1cnc2c(c1)C(=O)N([C@H](C)CO)C[C@H](C)[C@@H](CN(C)C(=O)Nc1ccc(F)cc1)O2`, the inhibition rises from 4.66% to 41%.

Compared with `COC(=O)[C@@H]1[C@@H](CO)[C@@H]2Cn3c(ccc(-c4ccccc4)c3=O)[C@@H]2N1C(=O)C1CC1`, `CN(C)C(=O)[C@H]1[C@H](CO)[C@H]2Cn3c(ccc(-c4ccc(F)cc4)c3=O)[C@H]2N1C(=O)c1ccccn1` is lower in inhibition: 59.9% for the first, 32.7% for the second.

Going from `O=C(N[C@H]1C=C[C@@H](CC(=O)N2CCN(c3ccccc3)CC2)O[C@@H]1CO)c1ccncc1` to `O=C([C@H]1[C@H](CO)[C@H]2Cn3c(ccc(-c4ccccc4)c3=O)[C@@H]1N2Cc1cccnc1)N1CCOCC1`, the inhibition rises from -7% to 28.9%.

Compared with `CC(=O)N(C)C[C@@H]1Oc2cc(-c3cccnc3)ccc2S(=O)(=O)N([C@H](C)CO)C[C@H]1C`, `COCC(=O)N(C)C[C@H]1[C@@H](c2ccc(-c3cccnc3)cc2)[C@H](CO)N1C(C)=O` is higher in inhibition: -140% for the first, 84.3% for the second.

Compared with `O=C(C[C@@H]1CC[C@@H]2[C@H](COC[C@H](O)CN2S(=O)(=O)c2ccc(Cl)cc2)O1)N[C@@H]1CCN(Cc2ccccc2)C1`, `CC(=O)N1[C@H](CO)[C@H](c2ccc(-c3ccccc3)cc2)[C@H]1CNC(=O)C1CC1` is lower in inhibition: 43.9% for the first, -0.382% for the second.

Going from `N#Cc1cccc(-c2ccc3c(c2)[C@H]2[C@H](CCN2Cc2ccc4c(c2)OCO4)[C@@H](CO)N3)c1` to `COc1ccc(-c2ccc3c(c2)[C@H]2[C@H](CCN2C(=O)c2ccc4c(c2)OCO4)[C@@H](CO)N3)cc1`, the inhibition falls from 27.1% to 13.9%.

Going from `OC[C@@H]1Nc2ccc(-c3ccc(F)cc3)cc2[C@@H]2[C@H]1CCN2Cc1ccc(F)cc1` to `O=C(c1cccnc1)N1CC[C@H]2[C@H](CO)Nc3ccc(-c4ccc(F)cc4)cc3[C@H]21`, the inhibition rises from 22.6% to 74.7%.

First: O=C(c1ccccc1)N1CC[C@H]2[C@H](CO)Nc3ccc(-c4ccc(F)cc4)cc3[C@H]21
Second: O=C(C1CCC1)N1CC[C@H]2[C@H](CO)Nc3ccc(-c4cccc(F)c4)cc3[C@H]21
The inhibition of the first is lower: 59.1% for the first, 92.4% for the second.

First: COCC(=O)N1CC[C@H]2[C@H](CO)Nc3ccc(-c4ccc(C(=O)N(C)C)cc4)cc3[C@H]21
Second: CC(=O)N1[C@H](CO)[C@@H](c2ccc(-c3ccccc3)cc2)[C@H]1CNC(=O)C1CC1
The inhibition of the first is higher: 90.6% for the first, -18% for the second.

Compared with `O=C(NC[C@@H]1[C@@H](c2ccccc2)[C@@H](CO)N1Cc1ccccn1)C1CCC1`, `CCC(=O)N(C)C[C@H]1[C@H](c2ccc(-c3ccccc3F)cc2)[C@@H](CO)N1C(C)=O` is lower in inhibition: 31.9% for the first, 8.38% for the second.

Compared with `C/C=C/c1ccc([C@@H]2[C@@H](CN(C)C(C)=O)N(C(=O)C3CC3)[C@H]2CO)cc1`, `COc1cccc(S(=O)(=O)Nc2ccc3c(c2)[C@H]2C[C@H](CC(=O)N4CCCCC4)O[C@@H](CO)[C@H]2O3)c1` is higher in inhibition: -20.4% for the first, 32.8% for the second.

For `O=C(Nc1ccccc1F)N1CCCCN2[C@H](CO)[C@@H](c3ccc(-c4cccnc4)cc3)[C@H]2C1`, the inhibition was 104% (active).
In the case of `COc1ccccc1NC(=O)N1CCCCN2[C@H](C1)[C@H](c1ccc(-c3ccccc3)cc1)[C@@H]2CO`, the inhibition is reported as 119% (active).
For `O=C(Nc1cc(F)ccc1F)N1CCCCN2[C@H](CO)[C@@H](c3ccc(-c4cncnc4)cc3)[C@H]2C1`, the inhibition was 106% (active).
In the case of `C[C@@H]1CN([C@@H](C)CO)C(=O)c2cc(NC(=O)Nc3cccc4ccccc34)ccc2O[C@@H](C)CCCCO[C@H]1CN(C)Cc1ccccc1`, the inhibition is reported as 112% (active).
In the case of `C[C@@H]1CCCCO[C@@H](CN(C)C(=O)Nc2ccc(F)cc2)[C@H](C)CN([C@H](C)CO)C(=O)c2cc(NC(=O)Nc3cccc4ccccc34)ccc2O1`, the inhibition is reported as 108% (active).
With `C[C@H]1CCCCO[C@H](CN(C)Cc2ccccc2)[C@@H](C)CN([C@@H](C)CO)C(=O)c2cc(NC(=O)c3ccccc3)ccc2O1` the inhibition was 102% (active).
With `C[C@@H]1CCCCO[C@@H](CN(C)Cc2ccccc2)[C@H](C)CN([C@H](C)CO)C(=O)c2cc(NC(=O)Nc3cccc4ccccc34)ccc2O1` the inhibition was 112% (active).
In the case of `CN(C)C(=O)c1ccc(-c2ccc3c(c2)[C@H]2[C@H](CCN2C(=O)c2ccc4c(c2)OCO4)[C@H](CO)N3)cc1`, the inhibition is reported as 99.5% (active).
In the case of `OC[C@@H]1Nc2ccc(-c3cccc(F)c3)cc2[C@H]2[C@@H]1CCN2Cc1ccncc1`, the inhibition is reported as 115% (active).
In the case of `O=C(c1cnccn1)N1CC[C@@H]2[C@H](CO)Nc3ccc(-c4cccc(F)c4)cc3[C@@H]21`, the inhibition is reported as 109% (active).
For `O=C(c1ccccn1)N1CC[C@@H]2[C@H]1c1cc(-c3ccccc3)ccc1N[C@@H]2CO`, the inhibition was 106% (active).
For `CC(=O)NC[C@@H]1[C@@H](c2ccc(-c3ccccc3F)cc2)[C@@H](CO)N1C(=O)C1CC1`, the inhibition was 108% (active).
With `CC(=O)N1[C@H](CNC(=O)C2CC2)[C@@H](c2ccc(-c3cccc(F)c3)cc2)[C@@H]1CO` the inhibition was 98.8% (active).
With `CC(=O)N(C)C[C@@H]1[C@@H](c2ccc(-c3ccccc3F)cc2)[C@@H](CO)N1C(C)=O` the inhibition was 113% (active).
